# Reference: PubChem BioAssay
# Activity calls are given as the source filed them. Unless noted, no rule for the calls is given here.
# How the values were obtained:
# [1] = system: Wnt5a (protein binding on small-molecule microarray); experiment: Wnt5a binders on small-molecule microarray, primary screen, biophysical, 635/667 nm fluorescence (AID 1142); conditions: 635 nm fluorescence, higher = more signal;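 also: fluorescence read at 667 nm with signal to noise per printed feature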
# [2] = cell viability in Huh7 cells, primary screen, cytotoxicity control for HCV replication inhibitor project, CellTiter-Glo luminescence, basal, 48 h (AID 1143); conditions: Huh7 HCV replicon, higher = more signal, called active from +8 up or from −8 down;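 also: Huh7 hepatoma cells carrying a hepatitis C replication reporter with no stimulus; test concentration not given here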
# [3] = P. aeruginosa biofilm formation inhibitors, primary screen, PAO1 strain, BacTiter-Glo luminescence, LB-PBS (AID 1144); conditions: 12 h, higher = more signal
# [4] = CREB reporter modulators without forskolin, primary screen, cell-based, PC12, CRE-LacZ reporter, unstimulated (AID 1145); conditions: no forskolin, luminescence, 4.5 h, higher = more signal, called active from +8 up or from −8 down
# [5] = CREB reporter modulators under forskolin, primary screen, cell-based, PC12, CRE-LacZ reporter, forskolin-stimulated (AID 1146); conditions: luminescence, 4.5 h, higher = more signal, called active from +8 up or from −8 down;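 also: PC12 cells with 6xCRE LacZ reporter stimulated by forskolin 10 µM; beta-galactosidase reporter signal reflecting CREB driven transcription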
# [6] = target: Streptavidin (Streptomyces avidinii) (UniProt P22629); experiment: streptavidin binders on small-molecule microarray, primary screen, artefact control for SMM compound annotation, biophysical, 635/667 nm fluorescence (AID 1147); conditions: streptavidin binding, higher = more signal;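 also: signal reflects streptavidin binding to arrayed compounds as a control protein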
# [7] = small-molecule binders of probe aInhba, primary screen, biochemical, small-molecule microarray, 635/667 nm fluorescence (AID 1148); conditions: higher = more signal;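 also: score merges 667nm spot fluorescence with signal-to-noise for antibody binding to printed compounds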
# Torsin-1A (Homo sapiens) [8] = target: Torsin-1A (Homo sapiens) (UniProt O14656); experiment: torsin A binders from cell lysate, primary screen, small-molecule microarray, wild-type, 635/667 nm (AID 1149); conditions: COS7 hTOR1A-WT lysate, 635 nm fluorescence, higher = more signal
# Torsin-1A (Homo sapiens) [9] = target: Torsin-1A (Homo sapiens) (UniProt O14656); experiment: small-molecule binders of mutant TOR1A in lysate, primary screen, cell lysate, small-molecule microarray, COS7 lysate, 635/667 nm fluorescence (AID 1150); conditions: COS7 hTOR1A mutant lysate, 635 nm fluorescence, higher = more signal;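 also: score pools 667 nm emission and signal to noise measuring lysate protein binding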
# [10] = system: Sonic hedgehog protein (Shh); experiment: small-molecule binders of Shh protein, primary screen, biochemical, small-molecule microarray, 635/667 nm fluorescence (AID 1151); conditions: small-molecule microarray binding, 635 nm fluorescence; higher = more signal;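 also: Shh protein binding to compounds spotted on small-molecule microarray slides; score combines spot fluorescence intensity with signal-to-noise across triplicate slides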
# [11] = E. coli DRC41 culture turbidity changes, primary screen, E. coli filamentation inducer project, strain DRC41, OD650, 48 h (AID 1152);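 also: E. coli MC1000 strain DRC41 lacking acrAB efflux pump and sulA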; conditions: E. coli DRC41 (acrAB sulA), higher = more signal, called active from +8 up or from −8 down
# [12] = small-molecule binders of probe aLefty1, primary screen, biochemical, small-molecule microarray, 635/667 nm fluorescence (AID 1153); conditions: higher = more signal;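 also: score merges spot fluorescence with signal-to-noise ratio from the scanned slide images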
# [13] = PSAC antagonists in infected red cells, primary screen, cell-based, P. falciparum Indochina, OD700, 1 h (AID 1154); conditions: P. falciparum Indochina infected RBC osmotic lysis, higher = more signal, called active from +8 up or from −8 down
# [14] = PSAC antagonists in infected red cells, primary screen, cell-based, P. falciparum Indochina, OD700, 2 h (AID 1155);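 also: lysis reports solute entry through the parasite surface anion channel PSAC; channel blockers reduce lysis of infected cells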; conditions: P. falciparum Indochina infected erythrocytes, osmotic lysis OD700; higher = more signal, called active from +8 up or from −8 down
# [15] = osmotic lysis modulators in infected erythrocytes, primary screen, PSAC antagonist project, cell-based, P. falciparum Indochina, OD700, 3 h (AID 1156); conditions: higher = more signal, called active from +8 up or from −8 down
# [16] = PSAC antagonists in infected red cells, primary screen, cell-based, P. falciparum Indochina, OD700, 18 h (AID 1157); conditions: P. falciparum Indochina infected erythrocytes, osmotic lysis OD700, 18 h; higher = more signal, called active from +8 up or from −8 down
# [17] = modulators of S6 phosphorylation in cells, primary screen, cell-based, A549, cytoblot, luminescence, serum-stimulated (AID 1158); conditions: A549 phospho-S6 cytoblot, 5 h, higher = more signal;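 also: serum-stimulated A549 lung adenocarcinoma cells; signal is phosphorylated S6 detected by cytoblot immunostaining with HRP secondary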
# [18] = target: NADPH oxidase 2 (Homo sapiens) (UniProt P04839); experiment: NOX2-dependent H2O2 signal modulators, primary screen, NOX inhibitor project, cell-based, HEK293-NOX2, PMA-stimulated, Amplex Red fluorescence (AID 1159); conditions: 45 min, higher = more signal, called active from +8 up or from −8 down; also: test concentration not given here
# [19] = target: NADPH oxidase 4 (Homo sapiens) (UniProt Q9NPH5); experiment: NOX4-dependent H2O2 signal modulators, primary screen, NOX inhibitor project, cell-based, HEK293-NOX4, tetracycline-induced, Amplex Red fluorescence (AID 1160); conditions: 45 min, higher = more signal, called active from +8 up or from −8 down
# [20] = target: NADPH oxidase 5 (Homo sapiens) (UniProt Q96PH1); experiment: NOX5-dependent H2O2 signal modulators, primary screen, NOX inhibitor project, cell-based, HEK293-NOX5, Amplex Red fluorescence (AID 1161); conditions: HEK293-NOX5, ionomycin, 45 min, higher = more signal
# Sequence of NADPH oxidase 5 (Homo sapiens) (Q96PH1 whole entry, looked up): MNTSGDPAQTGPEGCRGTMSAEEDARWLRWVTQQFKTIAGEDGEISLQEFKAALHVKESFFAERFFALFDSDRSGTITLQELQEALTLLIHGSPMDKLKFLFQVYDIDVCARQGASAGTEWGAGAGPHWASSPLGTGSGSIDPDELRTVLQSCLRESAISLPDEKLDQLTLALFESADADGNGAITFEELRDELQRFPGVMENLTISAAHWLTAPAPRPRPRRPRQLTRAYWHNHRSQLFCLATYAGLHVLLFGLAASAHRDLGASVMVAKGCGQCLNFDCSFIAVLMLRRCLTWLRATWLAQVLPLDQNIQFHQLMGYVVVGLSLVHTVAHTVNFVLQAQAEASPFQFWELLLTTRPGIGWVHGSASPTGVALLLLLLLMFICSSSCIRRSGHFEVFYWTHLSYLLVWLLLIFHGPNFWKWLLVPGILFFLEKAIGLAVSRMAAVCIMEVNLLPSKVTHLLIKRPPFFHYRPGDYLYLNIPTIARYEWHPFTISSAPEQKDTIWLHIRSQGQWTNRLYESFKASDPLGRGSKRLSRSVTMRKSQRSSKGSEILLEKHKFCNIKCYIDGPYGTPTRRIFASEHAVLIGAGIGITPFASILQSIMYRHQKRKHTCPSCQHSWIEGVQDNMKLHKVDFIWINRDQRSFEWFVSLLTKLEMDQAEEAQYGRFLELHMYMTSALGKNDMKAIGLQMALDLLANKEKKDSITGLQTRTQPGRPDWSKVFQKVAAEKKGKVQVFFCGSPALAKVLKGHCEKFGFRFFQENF
# Sequence of Torsin-1A (Homo sapiens) (O14656 whole entry, looked up): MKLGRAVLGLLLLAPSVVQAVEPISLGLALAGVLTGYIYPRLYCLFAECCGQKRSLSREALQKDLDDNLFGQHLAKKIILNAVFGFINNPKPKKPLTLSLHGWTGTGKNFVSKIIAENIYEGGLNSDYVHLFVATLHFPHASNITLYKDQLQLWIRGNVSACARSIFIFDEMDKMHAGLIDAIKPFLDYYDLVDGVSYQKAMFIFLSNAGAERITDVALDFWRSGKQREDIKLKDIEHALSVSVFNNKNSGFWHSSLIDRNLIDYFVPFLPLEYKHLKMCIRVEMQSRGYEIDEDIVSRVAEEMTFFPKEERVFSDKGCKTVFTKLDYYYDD
# Sequence of Streptavidin (Streptomyces avidinii) (P22629 whole entry, looked up): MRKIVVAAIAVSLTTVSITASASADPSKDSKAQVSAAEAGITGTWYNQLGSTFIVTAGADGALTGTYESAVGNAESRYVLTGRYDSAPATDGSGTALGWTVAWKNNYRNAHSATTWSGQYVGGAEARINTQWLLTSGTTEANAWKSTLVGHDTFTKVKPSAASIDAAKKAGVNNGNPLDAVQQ
# Sequence of NADPH oxidase 4 (Homo sapiens) (Q9NPH5 whole entry, looked up): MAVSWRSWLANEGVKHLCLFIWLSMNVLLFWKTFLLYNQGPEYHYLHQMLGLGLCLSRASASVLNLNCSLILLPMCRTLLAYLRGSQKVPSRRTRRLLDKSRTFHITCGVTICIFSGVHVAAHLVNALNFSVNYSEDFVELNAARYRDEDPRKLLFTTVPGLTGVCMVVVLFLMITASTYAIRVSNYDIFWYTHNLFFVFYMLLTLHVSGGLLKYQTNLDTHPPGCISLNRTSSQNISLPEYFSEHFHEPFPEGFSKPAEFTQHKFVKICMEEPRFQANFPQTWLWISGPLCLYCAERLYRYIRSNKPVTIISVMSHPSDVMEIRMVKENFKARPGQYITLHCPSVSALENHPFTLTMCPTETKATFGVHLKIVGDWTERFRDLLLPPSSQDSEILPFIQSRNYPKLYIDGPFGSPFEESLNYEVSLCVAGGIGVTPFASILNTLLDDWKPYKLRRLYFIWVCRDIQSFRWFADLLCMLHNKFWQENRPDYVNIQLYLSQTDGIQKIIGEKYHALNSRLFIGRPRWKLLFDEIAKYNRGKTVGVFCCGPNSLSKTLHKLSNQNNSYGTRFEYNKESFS
# Sequence of NADPH oxidase 2 (Homo sapiens) (P04839 whole entry, looked up): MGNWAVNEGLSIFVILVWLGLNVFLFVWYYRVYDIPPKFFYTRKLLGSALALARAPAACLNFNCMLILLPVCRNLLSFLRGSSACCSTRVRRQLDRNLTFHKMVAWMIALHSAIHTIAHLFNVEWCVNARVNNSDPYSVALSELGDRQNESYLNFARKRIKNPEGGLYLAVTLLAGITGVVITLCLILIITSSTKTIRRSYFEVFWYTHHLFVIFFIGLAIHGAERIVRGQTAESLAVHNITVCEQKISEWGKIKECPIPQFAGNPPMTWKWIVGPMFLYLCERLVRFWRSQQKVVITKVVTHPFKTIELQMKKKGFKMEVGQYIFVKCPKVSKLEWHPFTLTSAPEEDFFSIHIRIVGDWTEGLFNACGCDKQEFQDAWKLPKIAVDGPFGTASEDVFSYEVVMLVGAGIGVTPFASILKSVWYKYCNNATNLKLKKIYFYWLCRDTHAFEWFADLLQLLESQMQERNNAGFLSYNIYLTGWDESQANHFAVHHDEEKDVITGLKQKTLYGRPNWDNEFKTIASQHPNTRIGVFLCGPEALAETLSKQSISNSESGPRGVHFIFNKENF
SMILES,composite z-score [1],z-score [2],z-score [3],z-score [4],z-score [5],composite z-score [6],composite z-score [7],composite z-score (Torsin-1A (Homo sapiens) [8]),composite z-score (Torsin-1A (Homo sapiens) [9]),composite z-score [10],z-score [11],composite z-score [12],z-score [13],z-score [14],z-score [15],z-score [16],z-score [17],z-score [18],z-score [19],z-score [20]
O=C1O[C@@H](c2ccccc2)[C@@H](c2ccccc2)N2[C@@H](c3ccccc3OCCO)[C@]3(C(=O)Nc4ccccc43)[C@@H](C(=O)Nc3nc4ccccc4s3)[C@H]12,0.371,-5.91 (inactive),-0.311 (inactive),0.568 (inactive),3.07 (inactive),1.9,0.286,0.469,0.972,2.03,0.533 (inactive),1.14,2.02 (inactive),1.59 (inactive),0.0197 (inactive),-1.52 (inactive),1.53,0.188 (inactive),-0.547 (inactive),-1.6
C=C(CCCC)/C(=C/C[C@H](OC(C)=O)c1ccccc1OCCO)c1cc(C(=O)OC)ccc1OC,0.0205,-3.83 (inactive),0.437 (inactive),13.3 (active),-0.671 (inactive),-0.24,-0.157,-0.266,-0.174,0.199,1.02 (inactive),-0.0046,15.1 (active),0.621 (inactive),2.54 (inactive),-1.43 (inactive),0.708,0.254 (inactive),0.101 (inactive),-1.92
COc1ccc(CCNC(=O)[C@@]2(Sc3ccc(C)cc3)CC(=O)N(C3Cc4ccccc4C3)[C@@H]2c2ccc(CO)cc2I)cc1,-0.234,-1.23 (inactive),0.74 (inactive),0.649 (inactive),1.82 (inactive),-0.814,-0.196,-0.27,0.0598,-0.862,0.657 (inactive),0.627,10.7 (active),1.95 (inactive),0.497 (inactive),0.768 (inactive),-0.123,1.51 (inactive),-1.66 (inactive),1.9
C=C[C@H](OC)[C@@H](OC(=O)Nc1ccc(OC)cc1)c1ccc(O)c(F)c1,-0.311,-3.6 (inactive),-0.689 (inactive),1.24 (inactive),3.4 (inactive),-1.2,-0.179,0.732,-0.11,0.665,0.496 (inactive),0.0921,4.19 (inactive),0.484 (inactive),-0.433 (inactive),0.253 (inactive),-0.102,-1.5 (inactive),1.1 (inactive),5.13
COC(=O)[C@@]1(Cc2ccc(OC)cc2)[C@H]2c3cc(C(=O)N(C)C)n(Cc4ccccn4)c3C[C@H]2CN1C(=O)c1ccccc1,0.164,-1.17 (inactive),0.691 (inactive),1.16 (inactive),0.97 (inactive),2.57,0.322,0.192,1.59,-0.403,-1.76 (inactive),0.771,1.63 (inactive),0.463 (inactive),1.01 (inactive),0.863 (inactive),0.704,0.188 (inactive),-1.32 (inactive),-2.73
C=CC[C@@]12N=C(c3ccc(OCCCO)cc3)O[C@@H]1c1ccccc1N(C)C2=O,1.25,-4.44 (inactive),-0.0229 (inactive),0.297 (inactive),-0.845 (inactive),0.248,0.268,-0.0951,0.713,1.42,1.12 (inactive),0.349,33.2 (active),32.3 (active),2.02 (inactive),3.46 (inactive),0.368,-2.99 (inactive),-0.963 (inactive),-1.85
CO[C@H]1O[C@H](CO)[C@@H](OC(=O)Nc2ccc(C(F)(F)F)cc2)[C@H](OC(=O)Nc2ccc3c(c2)OCO3)[C@@H]1OC(=O)Nc1ccc2c(c1)OCO2,0.246,-4.31 (inactive),0.999 (inactive),0.652 (inactive),-1.93 (inactive),0.273,-0.157,1.81,1.23,0.57,-0.112 (inactive),0.199,25.8 (active),15.3 (active),3.6 (inactive),1.77 (inactive),-0.176,-0.794 (inactive),-0.393 (inactive),-0.486
COc1cc2c(cc1OC)CN(C(=O)[C@@H]1[C@H]3C(=O)O[C@H](c4ccccc4)[C@H](c4ccccc4)N3[C@H](c3ccc(O)cc3)[C@@]13C(=O)Nc1ccccc13)CC2,0.33,-4.24 (inactive),-1.07 (inactive),0.685 (inactive),-0.0307 (inactive),0.523,0.121,1.05,0.341,1.33,2.38 (inactive),0.154,1.32 (inactive),0.216 (inactive),-0.287 (inactive),-1.28 (inactive),2.99,0.00476 (inactive),-0.339 (inactive),-0.19
Cc1nc2cc(Br)ccc2c(=O)o1,0.119,-1.66 (inactive),-1.06 (inactive),-0.464 (inactive),-1.27 (inactive),0.498,0.0319,0.842,0.642,0.113,0.776 (inactive),0.442,0.252 (inactive),0.0276 (inactive),0.193 (inactive),-0.509 (inactive),0.472,0.288 (inactive),-0.0246 (inactive),0.256
NC(=O)NCC#Cc1ccc2c(c1)[C@]1(C(=O)N2)[C@H](c2ccc(O)cc2)N2[C@H](c3ccccc3)[C@H](c3ccccc3)OC(=O)[C@H]2[C@@H]1C(=O)O,-0.763,0.0192 (inactive),-0.248 (inactive),0.895 (inactive),-0.226 (inactive),-0.256,-0.299,-1.13,-0.914,-0.453,-0.876 (inactive),-0.573,3.1 (inactive),0.179 (inactive),0.259 (inactive),0.485 (inactive),-0.0856,0.879 (inactive),-0.0146 (inactive),-0.305
CC(C)[Si]1(C(C)C)O[C@@H](c2ccccc2)c2cc(-c3ccc(-c4ccc(Cl)c(Cl)c4)o3)nc(-c3ccccc3)c21,-0.0503,-0.62 (inactive),0.115 (inactive),-1.12 (inactive),2.02 (inactive),0.105,-0.0044,-0.118,0.261,0.15,-1.12 (inactive),-0.0611,0.704 (inactive),0.0805 (inactive),-0.449 (inactive),0.656 (inactive),-0.121,-0.364 (inactive),1.36 (inactive),1.26
Cc1ccc(S[C@]2(C(=O)NCCCN(C)C)CC(=O)N(Cc3cc(C(F)(F)F)cc(C(F)(F)F)c3)[C@@H]2c2ccc(CO)cc2)cc1,-0.202,-0.0481 (inactive),-0.617 (inactive),-0.152 (inactive),1.19 (inactive),-0.529,0.0363,-0.0089,-0.256,-0.664,-0.48 (inactive),-0.506,1.24 (inactive),0.0808 (inactive),-0.0534 (inactive),0.327 (inactive),1.11,-0.373 (inactive),0.414 (inactive),0.942
O=C1c2ccccc2[C@](Cc2ccccc2I)(C(=O)NCCN2CCOCC2)[C@H](c2ccc(CO)cc2)N1C1CCCCC1,0.379,-3.69 (inactive),0.155 (inactive),-0.168 (inactive),-0.0922 (inactive),0.934,0.216,0.873,0.469,1.52,0.0237 (inactive),0.373,3.66 (inactive),0.814 (inactive),0.664 (inactive),0.5 (inactive),-0.164,0.155 (inactive),0.784 (inactive),0.958
COc1cc2c(cc1O)C(c1cccs1)N(C)CC2 (stereo not given),-0.289,-0.0812 (inactive),0.134 (inactive),-0.374 (inactive),-0.0678 (inactive),-1.17,-0.218,-1.19,-0.597,-0.44,0.158 (inactive),-0.103,4.23 (inactive),1.17 (inactive),-0.0863 (inactive),0.352 (inactive),-0.331,-4.66 (inactive),-2.71 (inactive),-2.33
C=C(COC)/C(=C/C[C@H](OC(C)=O)c1ccc(CO)o1)c1cc(C(=O)OC)ccc1OC,0.122,-3.08 (inactive),-0.261 (inactive),1.78 (inactive),1.71 (inactive),-0.427,-0.154,-0.156,0.647,0.756,0.506 (inactive),-0.193,1.25 (inactive),-2.29 (inactive),0.672 (inactive),-2.07 (inactive),0.873,-1.85 (inactive),-1.92 (inactive),-1.14
C=C(C)[C@@H]1CC=C(C(O)C2C=CC3C(=O)N(c4ccccc4)C(=O)C3N2Nc2ccccc2)CC1 (stereo not given in full),0.371,0.0984 (inactive),-1.65 (inactive),0.0569 (inactive),-0.0811 (inactive),2.43,0.906,0.476,0.579,0.456,-0.59 (inactive),1.33,8.1 (active),2.94 (inactive),1.09 (inactive),1.73 (inactive),-0.798,-0.653 (inactive),-3.06 (inactive),-2.48
CC1CC/C=C\[C@H]2OC34C=CCN(Cc5ccccc5)C(=O)[C@H]3N(CCCO)C(=O)[C@@H]4C2C(=O)O1 (stereo not given in full),-0.403,-0.667 (inactive),0.446 (inactive),-0.0778 (inactive),0.776 (inactive),-0.942,-0.206,-0.681,-1.56,-0.233,0.144 (inactive),-0.147,0.329 (inactive),-0.093 (inactive),-0.316 (inactive),-0.254 (inactive),-0.102,1.66 (inactive),0.366 (inactive),3.18
